DT40 TDP1 CPT: DT40-hTDP1 cell growth loss with CPT; chicken DT40 Tdp1-/-;hTDP1 cells + 20 nM CPT, ATP luminescence, 48 h; Potency, µM (series often up to 46.2 µM), inactives show top-dose activity change, negative = growth inhibition, usual class: inhibitors; 420,000 tested, 12% active; further: nearly all actives have a fitted effect of over 55% in size
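Chicken DT40 Tdp1-/- cells complemented with human TDP1, 400 cells/well, exposed to compounds plus 20 nM camptothecin for at least 48 h at 37 C; viability read as ATP content by CellTiter-Glo luminescence.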
RORgamma inh: ROR gamma (mouse) transcription inhibition. 310,000 tested, 5.4% active. P51450. Drosophila S2 Gal4-RORgamma UAS-luciferase reporter, 20 h. Potency, µM (doses to about 53.6 µM), inactives show at the top dose activity change, negative = inhibition, hits mostly inhibitors; further: nearly all actives have a fitted effect of over 60% in size
Target sequence (P51450 whole entry, looked up, the tested form may be a part): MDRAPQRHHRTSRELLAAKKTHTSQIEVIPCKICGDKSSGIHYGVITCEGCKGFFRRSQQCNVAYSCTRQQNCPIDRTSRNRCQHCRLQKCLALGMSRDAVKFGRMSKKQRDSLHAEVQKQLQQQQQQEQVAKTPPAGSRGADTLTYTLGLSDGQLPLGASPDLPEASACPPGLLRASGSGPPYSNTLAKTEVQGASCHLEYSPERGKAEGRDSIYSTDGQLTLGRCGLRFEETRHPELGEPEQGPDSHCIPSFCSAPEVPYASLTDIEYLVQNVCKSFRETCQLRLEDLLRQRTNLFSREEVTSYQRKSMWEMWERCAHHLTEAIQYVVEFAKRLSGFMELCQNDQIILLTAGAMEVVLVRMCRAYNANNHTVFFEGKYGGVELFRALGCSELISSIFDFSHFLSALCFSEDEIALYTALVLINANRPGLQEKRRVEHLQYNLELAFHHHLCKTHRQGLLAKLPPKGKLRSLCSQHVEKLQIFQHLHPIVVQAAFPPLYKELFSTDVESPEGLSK
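A Gal4/UAS one-hybrid system in insect cells: metallothionein-promoter Gal4–ROR gamma fusion plus Photinus luciferase reporter. Copper sulfate 700 uM final, 20 hr ambient incubation, luminescent detection after 10 min with reagent.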
DT40 TDP1 no CPT: qHTS for Inhibitors of human tyrosyl-DNA phosphodiesterase 1 (TDP1): qHTS in cells in absence of CPT; 420,000 tested, 15% active; AID 686978, 2013; Potency, µM (top dose mostly 46.2 µM), for the others: at the highest dose activity change, negative = growth inhibition, hits mostly inhibitors; DT40 Tdp1-/- hTDP1 cells, no CPT, ATP luminescence, 48 h; further: nearly all actives have a fitted effect of over 55% in size
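Camptothecin absent (DMSO only). Human TDP1-complemented DT40 knockout cells, 400 cells/well, 37 °C for minimum 48 hr; ATP measured via CellTiter-Glo, 30 min dark incubation, luminescence.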
VP16 counter: Gal4-VP16 reporter inhibition counter-screen. Potency, µM (highest dose often 53.6 µM), inactives show at the highest dose activity, negative = inhibition, usual class: inhibitors. Drosophila S2 Gal4-VP16 UAS-luciferase, luminescence, 20 h. 310,000 tested, 3.5% active;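 further: Gal4-VP16 expression switched on by copper sulfate through the metallothionein promoter; nearly all actives have a fitted effect of over 50% in size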
12-LOX inh: blocks human arachidonate 12S-lipoxygenase. P18054. purified 12hLO, xylenol orange hydroperoxide absorbance. Potency, µM (titrated, usually from 108 µM), without a hit: top-dose activity change, negative = inhibition, usual class: inhibitors. 580,000 tested, 1.1% active
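Hydroperoxide product was detected by ferrous iron/xylenol orange as the 573 to 405 nm absorbance ratio. Arachidonic acid at 40 uM (final) was turned over for 30 min at room temperature by 150 nM human 12hLO, pH 7.0 Hepes buffer, after 15 min compound preincubation.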
ELG1 DNA repair: blocks ELG1-dependent DNA repair in HEK293T cells | HEK293T ELG1-luciferase reporter, luminescence, 16 h; DNA damage induced by 5-fluorouridine | Potency, µM (series often up to 46.1 µM), inactives show at the highest dose activity change, negative = inhibition, most hits filed as inhibitors | 330,000 tested, 2.3% active; further: nearly all actives have a fitted effect of over 55% in size
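DMSO vehicle served as the neutral condition. Each well held 2,000 cells given 5-fluorouridine plus compound; after 16 hr at 37 °C/5% CO2, ONE-Glo was added and luciferase measured 30 min later.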
The depositor's hits bear a star; ? = inconclusive; nt = not tested or not shown; ! = not confirmed by another sample; [ ] = remark or other dose. Shown are actives, neighbours in structure and some others; about 15% of the full set was active somewhere. The call rests on the fitted dose curve; in most records, active means well fitted curve in the direction sought with a large enough effect; inconclusive means small, poorly fitted or top-dose-only effect, or another doubt; inactive means no such curve, though single readings can be large; an effect the other way counts as inactive or inconclusive. On the % scale 0 is the no-effect control and ±100 the full control effect; potency means the concentration at half of the fitted maximal effect.

SMILES | DT40 TDP1 CPT | RORgamma inh | DT40 TDP1 no CPT | VP16 counter | 12-LOX inh | ELG1 DNA repair
COC(=O)C[C@@H]1CC[C@H](NC(=O)c2ccc3c(c2)OCO3)[C@@H](CO)O1 | -7% | nt | 7% | nt | ? | nt
CCCCOC(=O)c1ccc(Nc2nc3ccccc3c3nnc(C)n23)cc1 | 16µM* | nt | 21µM* | nt | -23% | nt
COc1ccc(CNC(=O)C2CCN(C(=O)c3sccc3-n3cccc3)CC2)cc1 | -3% | 13% | 9% | -7% | 4% | 0%
CC1CCCN(C(=O)CCc2ncc(-c3ccc(F)cc3F)o2)C1 (configuration not stated) | nt | nt | nt | nt | 11% | nt
O=C(O)c1ccc(CN2CC[C@H](c3nnc(-c4cccnc4)o3)C2)cc1 | nt | nt | nt | nt | 74%[176 µM] | nt
CCN1CCN(Cc2c(O)ccc3oc(C)c(C(=O)Nc4cccc(Cl)c4C)c23)CC1 | 8.2µM* | nt | 21µM* | nt | ? | nt
COCCN[C@H]1[C@@H]2OC[C@@H](O2)[C@@H](NCc2cnc3ccccc3c2)[C@@H]1O | nt | nt | nt | nt | 53%[176 µM] | nt
CCc1ccccc1NC(=O)N1CC(C)Sc2ccccc21 (configuration not stated) | 21µM* | nt | ? | nt | -4% | nt
Cc1cccn2cc(-c3ccc(NC(=O)Cc4ccccc4)cc3)nc12 | ? | 5µM* | ? | ? | 10% | 3%
CC(C)(C)OC(=O)N1CCC(c2c(C(=O)N3CCCCC3)cnn2-c2ccc(F)cc2F)CC1 | ? | nt | ? | nt | 2% | nt
CCOC(=O)c1cc(-c2ccc(OC)cc2)n(CCC(=O)NC2CCN(Cc3ccccc3)CC2)c1C | ? | -3% | 21µM* | 6% | -13% | ?
CC(=O)NNC(=S)Nc1ccc(Cl)cc1Cl | nt | nt | nt | nt | -4% | nt
COc1ccc(N2CC(C(=O)N3CCC(C(=O)NCc4cccs4)C3)NC2=O)cc1 (configuration not stated) | nt | nt | nt | nt | 61% | nt
Cc1ccc(NC(=O)CN2C(=O)NC3(CCc4ccccc43)C2=O)cc1Cl (configuration not stated) | -25% | 19% | 26µM* | -4% | 0% | -1%
Cn1c(=O)c(Nc2ccc(O)cc2)c2c3c(cccc31)C(=O)c1ccccc1-2 | 3.7µM* | -31% | 2.6µM* | -8% | 0% | ?
Cc1ccc(-n2ncc(C(=O)N3CCC(c4ccccc4)C3)c2C2CCN(C(=O)OC(C)(C)C)CC2)cc1 (configuration not stated) | 15µM* | nt | 23µM* | nt | -25% | nt
CCN(Cc1ccc2c(c1)OCO2)C(=O)c1nn(-c2ccccc2)c(=O)c2ccccc12 | nt | nt | nt | nt | 3% | nt
O=C(CCNC(=O)C1CCCC1)NC1CC1 | nt | nt | nt | nt | 1% | nt
Clc1cccc(-c2csc(NC3CC3)n2)c1 | nt | nt | nt | nt | -26% | nt
CC1CCc2sc(C(=O)NC3CCN(Cc4ccccc4)CC3)cc2C1 (configuration not stated) | 21µM* | nt | 13µM* | nt | 122% | -7%
CCC(c1nnc(SCC(=O)Nc2nnc(-c3ccccc3)o2)n1Cc1ccccc1)N(C)C (configuration not stated) | 28% | 8.9µM* | -4% | ? | -13% | ?
CCc1cccc2c(C(=O)CN3C(=O)NC4(CCCCC4)C3=O)c[nH]c12 | 5.8µM* | nt | 5.8µM* | nt | -8% | ?
COc1cc2c(cc1OC)CN(c1ccc(F)cc1[N+](=O)[O-])CC2 | -25% | -16% | ? | 5% | ? | ?
O=C(COc1ccccc1-c1ccccc1)NCc1cccc(Cl)c1 | 21µM* | ? | ? | -11% | -6% | -20%
CC(=O)N1CCc2c(sc3c2c(=O)n(-c2ccc(C)cc2)c(=O)n3CC(=O)Nc2ccccc2)C1 | ? | nt | 16µM* | nt | -14% | nt
SMILES | DT40 TDP1 CPT | RORgamma inh | DT40 TDP1 no CPT | VP16 counter | 12-LOX inh | ELG1 DNA repair
O=S(=O)(c1cnc(Cl)c(Cl)c1)N1CCc2ccccc21 | ? | 1% | 16µM* | 2% | -1% | 9%
O=C(C1CCN(c2ncnc3c2nc2n3CCCCC2)CC1)N1CCN(c2ccc(F)cc2)CC1 | ? | ? | 12µM* | -25% | ? | 7.3µM*
COc1ccc2[nH]c(=O)c(CN(CC3CCCO3)C(=S)Nc3ccc(C)cc3)cc2c1 (configuration not stated) | -29% | 0% | 16µM* | 2% | -21% | 6%
O=c1oc(CCCO)cc2ccc(C#Cc3ccsc3)cc12 | ? | nt | 18µM* | nt | -4% | ?
Cc1cc(C)c(C(=O)/C=C/C=C/c2ccccc2)c(=O)[nH]1 | -23% | ? | -28% | 0% | ? | 8%
CN(C)CCCN(C(=O)c1ccc2c(c1)CCCC2)c1nc2c(F)cccc2s1 | 21µM* | ? | 23µM* | -89% | ? | ?
Cc1cccc(N=C2NN=C(c3ccccc3F)CS2)c1C | -27% | ? | ? | ? | -8% | ?
COc1ccc(C(=O)/C=C2/C(=O)Nc3ccccc32)c(OC)c1 | 4.1µM* | ? | 2.6µM* | ? | ? | 0%
COc1ccccc1-c1nc(NC2CC2)c2ccccc2n1 | ? | -24% | ? | -23% | ? | nt
Cc1cc(C)cc(Nc2nc(-c3ccccc3F)no2)c1 | nt | nt | nt | nt | 28% | nt
c1ccc(OCCN2CCN(C(c3ccccc3)c3ccccc3)CC2)cc1 | ? | -9% | 15µM* | -21% | ? | ?
